In PubChem BioAssay:
Active and inactive are the calls of the source. Unless noted, how the calls were made is not given here.

Key:
[1] = test system: Wnt5a (protein binding on small-molecule microarray); assay: Wnt5a binders on small-molecule microarray, primary screen, biophysical, 635/667 nm fluorescence (AID 1142); settings: 635 nm fluorescence, higher = more signal;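 further: fluorescence read at 667 nm with signal to noise per printed feature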
[2] = cell viability in Huh7 cells, primary screen, cytotoxicity control for HCV replication inhibitor project, CellTiter-Glo luminescence, basal, 48 h (AID 1143); settings: Huh7 HCV replicon, higher = more signal, called active from +8 up or from −8 down;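 further: Huh7 hepatoma cells carrying a hepatitis C replication reporter with no stimulus; test concentration not given here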
[3] = P. aeruginosa biofilm formation inhibitors, primary screen, PAO1 strain, BacTiter-Glo luminescence, LB-PBS (AID 1144); settings: 12 h, higher = more signal
[4] = CREB reporter modulators without forskolin, primary screen, cell-based, PC12, CRE-LacZ reporter, unstimulated (AID 1145); settings: no forskolin, luminescence, 4.5 h, higher = more signal, called active from +8 up or from −8 down
[5] = CREB reporter modulators under forskolin, primary screen, cell-based, PC12, CRE-LacZ reporter, forskolin-stimulated (AID 1146); settings: luminescence, 4.5 h, higher = more signal, called active from +8 up or from −8 down;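 further: PC12 cells with 6xCRE LacZ reporter stimulated by forskolin 10 µM; beta-galactosidase reporter signal reflecting CREB driven transcription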
[6] = biological target: Streptavidin (Streptomyces avidinii) (UniProt P22629); assay: streptavidin binders on small-molecule microarray, primary screen, artefact control for SMM compound annotation, biophysical, 635/667 nm fluorescence (AID 1147); settings: streptavidin binding, higher = more signal;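 further: signal reflects streptavidin binding to arrayed compounds as a control protein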
[7] = small-molecule binders of probe aInhba, primary screen, biochemical, small-molecule microarray, 635/667 nm fluorescence (AID 1148); settings: higher = more signal;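 further: score merges 667nm spot fluorescence with signal-to-noise for antibody binding to printed compounds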
Torsin-1A (Homo sapiens) [8] = biological target: Torsin-1A (Homo sapiens) (UniProt O14656); assay: torsin A binders from cell lysate, primary screen, small-molecule microarray, wild-type, 635/667 nm (AID 1149); settings: COS7 hTOR1A-WT lysate, 635 nm fluorescence, higher = more signal
Torsin-1A (Homo sapiens) [9] = biological target: Torsin-1A (Homo sapiens) (UniProt O14656); assay: small-molecule binders of mutant TOR1A in lysate, primary screen, cell lysate, small-molecule microarray, COS7 lysate, 635/667 nm fluorescence (AID 1150); settings: COS7 hTOR1A mutant lysate, 635 nm fluorescence, higher = more signal;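 further: score pools 667 nm emission and signal to noise measuring lysate protein binding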
[10] = test system: Sonic hedgehog protein (Shh); assay: small-molecule binders of Shh protein, primary screen, biochemical, small-molecule microarray, 635/667 nm fluorescence (AID 1151); settings: small-molecule microarray binding, 635 nm fluorescence; higher = more signal;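 further: Shh protein binding to compounds spotted on small-molecule microarray slides; score combines spot fluorescence intensity with signal-to-noise across triplicate slides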
[11] = E. coli DRC41 culture turbidity changes, primary screen, E. coli filamentation inducer project, strain DRC41, OD650, 48 h (AID 1152);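 further: E. coli MC1000 strain DRC41 lacking acrAB efflux pump and sulA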; settings: E. coli DRC41 (acrAB sulA), higher = more signal, called active from +8 up or from −8 down
[12] = small-molecule binders of probe aLefty1, primary screen, biochemical, small-molecule microarray, 635/667 nm fluorescence (AID 1153); settings: higher = more signal;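 further: score merges spot fluorescence with signal-to-noise ratio from the scanned slide images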
[13] = PSAC antagonists in infected red cells, primary screen, cell-based, P. falciparum Indochina, OD700, 1 h (AID 1154); settings: P. falciparum Indochina infected RBC osmotic lysis, higher = more signal, called active from +8 up or from −8 down
[14] = PSAC antagonists in infected red cells, primary screen, cell-based, P. falciparum Indochina, OD700, 2 h (AID 1155);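 further: lysis reports solute entry through the parasite surface anion channel PSAC; channel blockers reduce lysis of infected cells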; settings: P. falciparum Indochina infected erythrocytes, osmotic lysis OD700; higher = more signal, called active from +8 up or from −8 down
[15] = osmotic lysis modulators in infected erythrocytes, primary screen, PSAC antagonist project, cell-based, P. falciparum Indochina, OD700, 3 h (AID 1156); settings: higher = more signal, called active from +8 up or from −8 down
[16] = PSAC antagonists in infected red cells, primary screen, cell-based, P. falciparum Indochina, OD700, 18 h (AID 1157); settings: P. falciparum Indochina infected erythrocytes, osmotic lysis OD700, 18 h; higher = more signal, called active from +8 up or from −8 down
[17] = modulators of S6 phosphorylation in cells, primary screen, cell-based, A549, cytoblot, luminescence, serum-stimulated (AID 1158); settings: A549 phospho-S6 cytoblot, 5 h, higher = more signal;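 further: serum-stimulated A549 lung adenocarcinoma cells; signal is phosphorylated S6 detected by cytoblot immunostaining with HRP secondary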
[18] = biological target: NADPH oxidase 2 (Homo sapiens) (UniProt P04839); assay: NOX2-dependent H2O2 signal modulators, primary screen, NOX inhibitor project, cell-based, HEK293-NOX2, PMA-stimulated, Amplex Red fluorescence (AID 1159); settings: 45 min, higher = more signal, called active from +8 up or from −8 down; further: test concentration not given here
[19] = biological target: NADPH oxidase 4 (Homo sapiens) (UniProt Q9NPH5); assay: NOX4-dependent H2O2 signal modulators, primary screen, NOX inhibitor project, cell-based, HEK293-NOX4, tetracycline-induced, Amplex Red fluorescence (AID 1160); settings: 45 min, higher = more signal, called active from +8 up or from −8 down
[20] = biological target: NADPH oxidase 5 (Homo sapiens) (UniProt Q96PH1); assay: NOX5-dependent H2O2 signal modulators, primary screen, NOX inhibitor project, cell-based, HEK293-NOX5, Amplex Red fluorescence (AID 1161); settings: HEK293-NOX5, ionomycin, 45 min, higher = more signal
Sequence of NADPH oxidase 5 (Homo sapiens) (Q96PH1 whole entry, looked up): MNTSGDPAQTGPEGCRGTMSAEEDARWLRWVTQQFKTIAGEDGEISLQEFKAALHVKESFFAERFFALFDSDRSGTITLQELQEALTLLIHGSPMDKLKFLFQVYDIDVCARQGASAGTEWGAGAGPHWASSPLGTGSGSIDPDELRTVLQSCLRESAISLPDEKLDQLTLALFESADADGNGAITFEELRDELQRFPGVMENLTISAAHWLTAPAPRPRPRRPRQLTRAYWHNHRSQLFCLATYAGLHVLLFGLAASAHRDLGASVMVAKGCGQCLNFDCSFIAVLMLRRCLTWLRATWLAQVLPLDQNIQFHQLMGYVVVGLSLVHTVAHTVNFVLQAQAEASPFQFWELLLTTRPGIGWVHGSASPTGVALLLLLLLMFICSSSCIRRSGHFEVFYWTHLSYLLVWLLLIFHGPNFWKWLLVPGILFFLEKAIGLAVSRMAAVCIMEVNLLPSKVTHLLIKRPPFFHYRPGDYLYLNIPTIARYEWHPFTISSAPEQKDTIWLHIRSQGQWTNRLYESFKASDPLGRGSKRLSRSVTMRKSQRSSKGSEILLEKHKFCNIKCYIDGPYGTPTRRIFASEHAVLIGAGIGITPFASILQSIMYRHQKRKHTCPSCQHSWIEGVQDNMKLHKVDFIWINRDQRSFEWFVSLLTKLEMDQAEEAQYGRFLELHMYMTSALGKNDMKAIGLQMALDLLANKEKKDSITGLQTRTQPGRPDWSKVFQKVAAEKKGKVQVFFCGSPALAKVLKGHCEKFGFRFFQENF

Sequence of Streptavidin (Streptomyces avidinii) (P22629 whole entry, looked up): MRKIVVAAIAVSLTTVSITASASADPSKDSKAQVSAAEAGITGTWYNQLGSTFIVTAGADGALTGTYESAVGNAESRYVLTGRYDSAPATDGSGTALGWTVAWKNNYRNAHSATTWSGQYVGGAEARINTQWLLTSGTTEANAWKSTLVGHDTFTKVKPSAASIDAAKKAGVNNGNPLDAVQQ
Sequence of NADPH oxidase 2 (Homo sapiens) (P04839 whole entry, looked up): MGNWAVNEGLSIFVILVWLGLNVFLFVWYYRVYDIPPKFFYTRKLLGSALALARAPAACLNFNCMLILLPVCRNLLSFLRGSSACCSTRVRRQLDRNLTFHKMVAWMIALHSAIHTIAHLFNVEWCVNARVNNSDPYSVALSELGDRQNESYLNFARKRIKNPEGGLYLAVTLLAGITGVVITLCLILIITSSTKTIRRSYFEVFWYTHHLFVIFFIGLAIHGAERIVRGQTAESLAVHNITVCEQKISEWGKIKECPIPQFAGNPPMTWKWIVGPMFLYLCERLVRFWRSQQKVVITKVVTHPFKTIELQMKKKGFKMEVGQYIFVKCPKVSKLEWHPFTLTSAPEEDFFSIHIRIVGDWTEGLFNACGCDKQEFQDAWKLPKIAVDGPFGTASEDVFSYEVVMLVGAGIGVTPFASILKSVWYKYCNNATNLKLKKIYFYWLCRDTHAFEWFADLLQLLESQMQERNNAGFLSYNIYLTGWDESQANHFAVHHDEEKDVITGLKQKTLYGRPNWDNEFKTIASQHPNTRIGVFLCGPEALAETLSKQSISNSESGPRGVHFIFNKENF
Sequence of Torsin-1A (Homo sapiens) (O14656 whole entry, looked up): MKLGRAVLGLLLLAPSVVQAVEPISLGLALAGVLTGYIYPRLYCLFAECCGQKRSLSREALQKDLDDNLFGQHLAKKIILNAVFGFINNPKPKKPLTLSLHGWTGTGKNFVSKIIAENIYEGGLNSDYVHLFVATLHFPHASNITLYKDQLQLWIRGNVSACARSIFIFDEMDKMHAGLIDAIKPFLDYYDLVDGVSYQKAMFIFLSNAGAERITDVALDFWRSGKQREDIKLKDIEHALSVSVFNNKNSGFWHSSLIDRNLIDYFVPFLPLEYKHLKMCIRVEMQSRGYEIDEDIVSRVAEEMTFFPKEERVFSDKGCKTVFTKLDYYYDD
Sequence of NADPH oxidase 4 (Homo sapiens) (Q9NPH5 whole entry, looked up): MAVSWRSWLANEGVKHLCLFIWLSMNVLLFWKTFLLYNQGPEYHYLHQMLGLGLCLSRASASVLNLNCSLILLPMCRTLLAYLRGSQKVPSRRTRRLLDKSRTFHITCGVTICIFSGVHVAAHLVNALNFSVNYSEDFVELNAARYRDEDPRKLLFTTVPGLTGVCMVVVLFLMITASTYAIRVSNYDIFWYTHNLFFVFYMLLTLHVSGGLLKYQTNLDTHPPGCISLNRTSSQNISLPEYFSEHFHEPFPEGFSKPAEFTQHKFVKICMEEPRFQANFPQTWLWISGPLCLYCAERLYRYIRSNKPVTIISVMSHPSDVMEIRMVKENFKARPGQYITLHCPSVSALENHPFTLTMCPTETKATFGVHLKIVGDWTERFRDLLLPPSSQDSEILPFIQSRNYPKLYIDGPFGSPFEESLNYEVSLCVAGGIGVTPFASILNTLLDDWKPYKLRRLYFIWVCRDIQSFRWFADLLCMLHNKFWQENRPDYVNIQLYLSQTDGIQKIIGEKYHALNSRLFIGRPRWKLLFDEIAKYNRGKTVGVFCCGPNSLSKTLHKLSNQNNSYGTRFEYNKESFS

| Structure (SMILES) | composite z-score [1] | z-score [2] | z-score [3] | z-score [4] | z-score [5] | composite z-score [6] | composite z-score [7] | composite z-score (Torsin-1A (Homo sapiens) [8]) | composite z-score (Torsin-1A (Homo sapiens) [9]) | composite z-score [10] | z-score [11] | composite z-score [12] | z-score [13] | z-score [14] | z-score [15] | z-score [16] | z-score [17] | z-score [18] | z-score [19] | z-score [20] |
| --- | --- | --- | --- | --- | --- | --- | --- | --- | --- | --- | --- | --- | --- | --- | --- | --- | --- | --- | --- | --- |
| COC(=O)CC=C[C@@H](C)[C@@H](C=NOC[C@@H](C)[C@H](OCc1ccccc1)C(C)C)OC | 0.0814 | -0.112 (inactive) | -0.0142 (inactive) | 0.848 (inactive) | 0.0112 (inactive) | -0.437 | -0.161 | 0.155 | -0.0103 | 0.359 | 0.14 (inactive) | -0.29 | 2.17 (inactive) | 0.319 (inactive) | -0.728 (inactive) | -0.0741 (inactive) | 0.391 | 0.64 (inactive) | -0.614 (inactive) | -2.2 |
| CC(C)CN1CCc2nc(-c3ccccc3)c3c(c2C1)CO[C@@H](C)C3 | 0.379 | -0.718 (inactive) | -0.876 (inactive) | 9.42 (active) | -1.44 (inactive) | 0.235 | 0.115 | 0.0937 | 0.571 | 0.421 | 0.696 (inactive) | 0.123 | 1.56 (inactive) | 0.711 (inactive) | 0.61 (inactive) | 0.615 (inactive) | 0.418 | 2.18 (inactive) | -2.08 (inactive) | 0.551 |
| CC(CCN1CCc2nc(-c3ccccc3)c(-c3ccccc3)cc2C1)=NO[C@H](C)c1cn([C@H](CO)Cc2ccccc2)nn1 | 0.136 | -2.39 (inactive) | -0.413 (inactive) | 0.987 (inactive) | 1.11 (inactive) | 0.545 | -0.0494 | 0.824 | 1.23 | 0.565 | -1.52 (inactive) | 0.057 | 1.6 (inactive) | 0.147 (inactive) | 1.16 (inactive) | 0.293 (inactive) | -0.746 | -4.57 (inactive) | -0.31 (inactive) | -1.75 |
| CC(=O)OC[C@H]1O[C@H](CC=NO[C@@H](C)c2cn([C@H](CO)Cc3ccccc3)nn2)C=C[C@@H]1OC(C)=O | 0.0065 | -2.35 (inactive) | -0.902 (inactive) | 1.67 (inactive) | 0.114 (inactive) | 0.777 | -0.0963 | 0.542 | 0.692 | 0.911 | -0.89 (inactive) | -0.196 | -0.719 (inactive) | -0.429 (inactive) | 0.656 (inactive) | -1.23 (inactive) | 0.703 | -2.05 (inactive) | -2.01 (inactive) | -1.41 |
| CON=C(C)CCC(=O)OC[C@H]1O[C@H](C#Cc2ccccc2)C=C[C@@H]1Oc1ccc(C)cc1 | 0.0488 | -1.85 (inactive) | -0.0775 (inactive) | 0.415 (inactive) | 1.24 (inactive) | 0.0457 | -0.016 | 0.552 | -0.0451 | 0.597 | -2.47 (inactive) | -0.0141 | 2.13 (inactive) | 0.277 (inactive) | -0.73 (inactive) | 0.073 (inactive) | -0.57 | -2.16 (inactive) | -2.25 (inactive) | -0.0339 |
| COc1cccc([C@H](O)Cn2cc(-c3ccc(CON=C(C)C)cc3)nn2)c1 | -0.0033 | -0.385 (inactive) | -0.24 (inactive) | 1.55 (inactive) | -0.222 (inactive) | -0.207 | 0.0082 | 0.0944 | 0.271 | -0.348 | 0.697 (inactive) | -0.103 | 25.6 (active) | 12.2 (active) | 0.99 (inactive) | 1.54 (inactive) | -1.07 | 0.0342 (inactive) | -0.0373 (inactive) | -0.169 |
| CC(CCN1CCCCc2nc(C)c(C)cc21)=NO[C@H](C)c1cn([C@@H]2COC[C@H]2O)nn1 | 0.229 | -0.216 (inactive) | 0.184 (inactive) | -0.482 (inactive) | -0.445 (inactive) | 1.12 | -0.0701 | 2.71 | 2.5 | 2.01 | 0.431 (inactive) | -0.0088 | 0.682 (inactive) | 0.406 (inactive) | 0.116 (inactive) | 0.342 (inactive) | -0.363 | -0.526 (inactive) | 0.167 (inactive) | -0.376 |
| O=C1CCCC=C1C(O)COCc1ccccc1 (stereo not given) | 0.154 | 0.78 (inactive) | 0.616 (inactive) | 0.109 (inactive) | 0.0658 (inactive) | 1.42 | -0.238 | -0.465 | -0.0394 | 0.124 | -0.245 (inactive) | -0.194 | 0.782 (inactive) | 0.36 (inactive) | -0.0291 (inactive) | -0.0223 (inactive) | -0.338 | 0.237 (inactive) | 0.733 (inactive) | 0.63 |
| Cc1ccc(S(=O)(=O)N[C@@H]2COC(=O)CC=C[C@@H](C)[C@H](NS(=O)(=O)c3ccc(C)cc3)COC(=O)[C@H](C)NC(=O)CC=C[C@H]2C)cc1 | -0.0175 | 0.218 (inactive) | -0.88 (inactive) | -0.38 (inactive) | -0.863 (inactive) | -0.508 | -0.121 | -0.0787 | 0.0835 | 0.427 | 0.328 (inactive) | -0.147 | -0.434 (inactive) | -0.159 (inactive) | -0.207 (inactive) | 0.106 (inactive) | 0.378 | -6.49 (inactive) | 0.375 (inactive) | -0.545 |
